The results in this text go back to PubChem BioAssay.

Values without a mark were called inactive. Records with an inconclusive call do not appear. Calls of active or inactive are those of the source.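 How the source made its calls, unless noted: active means inhibition over a set limit, the all-compound mean plus 3 SD, in both replicate runs; inconclusive means over that limit in just one replicate run; inactive means at or under that limit in both runs.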

The first assay is described as follows: viability of PTEN-null HCT116 cells – cell-based, HCT116 clonal line, CellTiter-Glo, pilot screen (AID 824;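 active means viability at or below 27.92% in each of two runs, the all-compound median minus 4 SD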;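 further: 0% = 20 µM Hyamine control and 100% = vehicle cell control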). As to conditions: HCT116 PTEN-deleted viability, 60 h, at 10 µM, active compounds read low. For orientation: ATP-based viability assays read luminescence as a measure of living cells.
As for `COc1ccc(C2=[N+]([O-])C(C)(C)N(O)C2(C)C)cc1`, the viability (commonly a read-out of living cells in per cent, often relative to untreated cells) was 100%.

For `Cc1onc(-c2ccccc2Cl)c1C(=O)N1CCN(c2cccc(Cl)c2)CC1`, the viability is 22% (active).

For the compound `O=c1[nH]c(SCc2ccccc2Cl)nc2c1CCC2`, the viability is 96.9%.

Consider `CC(=O)NCCOC(=O)Nc1ccncc1`, for which the viability is 99.1%.

On to `Cc1cccc(NC(=O)CS(=O)(=O)c2cn(C)c3ccccc23)c1C`, for which the viability was 96.5%.

As to `O=C(Nc1ccc(Cl)cc1)N(Cc1cccs1)Cc1cccs1`, the viability was 64.9%.

As for `COc1ccc(OC(C)C(=O)Nc2cccc(OC)c2)cc1` (stereo not given), the viability was 97.9%.

Turning to `COc1cc2c(C(=O)N3CCN(Cc4ccc5c(c4)OCO5)CC3)cn(C)c(=O)c2cc1OC`, the viability was 95.6%.

On to `COc1ccc(S(=O)(=O)N(CCc2ccccc2)CC(=O)N2CCOCC2)cc1`, for which the viability was 96.6%.

`CN(C)c1ccc(NC(=S)c2ccccn2)cc1`: the viability was 47.2%.

As to `O=C1N=C(c2ccccc2)C(c2ccccc2)N1` (stereo not given), the viability is 90.8%.

On to `C#CCN1C(=O)C(O)(CC(=O)c2ccc(OC)c(OC)c2)c2ccccc21` (stereo not given), for which the viability was 48%.

Consider `CS(=O)(=O)N(CC(=O)N1CCCCCC1)c1cccc(Br)c1`, for which the viability was 94.5%.

In the case of `CCSc1nc2ccccc2n1CC(=O)N1CCOCC1`, the viability was 92.4%.

For `C=C1c2ccc(C)cc2NC(=O)N1c1ccccc1`, the viability is 94.2%.

For `CCc1cccc(C)c1NC(=O)CCCC(=O)O`, the viability was 102%.

Turning to `COc1ccc(Oc2ccc(S(=O)(=O)N3CCCCC3)cc2S(=O)(=O)N2CCCCC2)cc1`, the viability was 87.1%.

On to `CS(=O)(=O)N(CC(=O)NCc1ccncc1)c1cc(Cl)cc(Cl)c1`, for which the viability is 105%.

Consider `O=C(CNC(=O)c1ccco1)OCc1ccc(Cl)cc1`, for which the viability was 102%.

Take `O=C(COc1ccccc1)NCCSc1ccccc1`: the viability was 97.5%.

In the case of `CS(=O)(=O)N(CC(=O)N1CCN(c2ccccc2F)CC1)c1cc(C(F)(F)F)ccc1Cl`, the viability was 88.3%.

On to `O=C(CCn1nnc2ccccc21)N1CCC(O)(c2cccc(F)c2)CC1`, for which the viability was 101%.

In the case of `COCCNC(=O)NC1(C(F)(F)F)Oc2ccc(Cl)cc2O1` (stereo not given), the viability was 41.9%.

On to `CCOC(=O)C1CCN(S(=O)(=O)c2cc(Br)cc3c2N(C(=O)C2CC2)CC3)CC1`, for which the viability is 96.5%.

As for `CCC(C)C1C(C#N)=C(N)Oc2n[nH]c(C)c21` (stereo not given), the viability is 62.9%.

As for `COC(=O)c1ccc2[nH]c(C)c(CN3CCCC3)c(=O)c2c1`, the viability was 95.3%.

For `CCn1cc(S(=O)(=O)CC(=O)NC2CCCCC2)c2ccccc21`, the viability is 97.4%.

On to `COc1ccccc1CNC(=O)CCS(=O)(=O)c1cccs1`, for which the viability was 103%.

As to `Cc1ccsc1C(=O)OCC(=O)c1cc2ccccc2o1`, the viability was 97.3%.

Regarding `CCn1c(C)c2c(C)nnc(C)c2c1C`, the viability is 91.5%.

Consider `CCOC(=O)c1ccc(NC(=O)c2cccc(S(=O)(=O)N3CCOCC3)c2)cc1`, for which the viability is 57.2%.

With `CCS(=O)(=O)C(=C(Nc1ccc(OC)cc1)Nc1ccc(OC)cc1)S(=O)(=O)CC`, the viability was 95.3%.

With `c1ccc(CSc2nnc3c(n2)OC(c2ccco2)Nc2ccccc2-3)cc1` (stereo not given), the viability is 88.8%.

With `CC(Sc1nc2c(c(=O)n(C)c(=O)n2C)n1Cc1cc2c(cc1Cl)OCO2)C(=O)O` (stereo not given), the viability is 99.9%.

Take `CCN(CC)C(=O)c1cn(C)c(=O)c2cc(OC)c(OC)cc12`: the viability was 98.8%.

`CCc1cc(=O)oc2cc(OCC(=O)OC)c(Cl)cc12`: the viability was 101%.

On to `CCOC(=O)N1CCN(C(=O)CN(c2cccc(C(F)(F)F)c2)S(C)(=O)=O)CC1`, for which the viability is 88.9%.

In the case of `CCN(CC)C(=O)C(C)N(C#N)c1nc(NC(C)C)nc(NC(C)C)n1` (stereo not given), the viability was 101%.

Take `CCN1CCN(c2cc(C)c3cc(NC(=O)c4ccc5c(c4)OCO5)ccc3n2)CC1`: the viability was 47.2%.

On to `CC(c1ccccc1F)n1cc(C(=O)NCCc2ccco2)nn1` (stereo not given), for which the viability is 76.3%.

A further assay can be described thus: RAM pathway blockade in budding yeast – dse1pr::URA3 reporter, 5-FOA selection, pilot screen (AID 869).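 Further: 0% = DMSO wells with no growth and 100% = 10 µM 1-NA-PP1 with full growth; RAM network block rescues cells from 5-FOA so hits raise OD615 growth.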 The settings on record: S. cerevisiae dse1pr::URA3 5-FOA growth, OD615, 2 d; at 10 µM; active compounds read high; strain carries analog-sensitive mutant Cbk1 kinase.
`COc1ccc(C2=[N+]([O-])C(C)(C)N(O)C2(C)C)cc1`: the inhibition (commonly the drop in the measured response relative to a control, in per cent) was 1.38%.

Consider `Cc1onc(-c2ccccc2Cl)c1C(=O)N1CCN(c2cccc(Cl)c2)CC1`, for which the inhibition is 2.73%.

Take `O=c1[nH]c(SCc2ccccc2Cl)nc2c1CCC2`: the inhibition was 1.91%.

For `CC(=O)NCCOC(=O)Nc1ccncc1`, the inhibition is 1.32%.

With `Cc1cccc(NC(=O)CS(=O)(=O)c2cn(C)c3ccccc23)c1C`, the inhibition is 1.46%.

Regarding `O=C(Nc1ccc(Cl)cc1)N(Cc1cccs1)Cc1cccs1`, the inhibition is 2.13%.

Turning to `COc1ccc(OC(C)C(=O)Nc2cccc(OC)c2)cc1` (stereo not given), the inhibition is 0.625%.

For the compound `COc1cc2c(C(=O)N3CCN(Cc4ccc5c(c4)OCO5)CC3)cn(C)c(=O)c2cc1OC`, the inhibition was 0.85%.

Regarding `COc1ccc(S(=O)(=O)N(CCc2ccccc2)CC(=O)N2CCOCC2)cc1`, the inhibition is 0.965%.

Take `CN(C)c1ccc(NC(=S)c2ccccn2)cc1`: the inhibition was 1.82%.

Consider `O=C1N=C(c2ccccc2)C(c2ccccc2)N1` (stereo not given), for which the inhibition was 1.23%.

Take `C#CCN1C(=O)C(O)(CC(=O)c2ccc(OC)c(OC)c2)c2ccccc21` (stereo not given): the inhibition was 1.62%.

`CS(=O)(=O)N(CC(=O)N1CCCCCC1)c1cccc(Br)c1`: the inhibition was 1.21%.

Turning to `CCSc1nc2ccccc2n1CC(=O)N1CCOCC1`, the inhibition was 0.915%.

On to `C=C1c2ccc(C)cc2NC(=O)N1c1ccccc1`, for which the inhibition was 0.375%.

Turning to `CCc1cccc(C)c1NC(=O)CCCC(=O)O`, the inhibition was 0.44%.

Regarding `COc1ccc(Oc2ccc(S(=O)(=O)N3CCCCC3)cc2S(=O)(=O)N2CCCCC2)cc1`, the inhibition is 1.56%.

With `CS(=O)(=O)N(CC(=O)NCc1ccncc1)c1cc(Cl)cc(Cl)c1`, the inhibition was 1.33%.

On to `O=C(CNC(=O)c1ccco1)OCc1ccc(Cl)cc1`, for which the inhibition is 0.375%.

`O=C(COc1ccccc1)NCCSc1ccccc1`: the inhibition was 1.55%.

In the case of `CS(=O)(=O)N(CC(=O)N1CCN(c2ccccc2F)CC1)c1cc(C(F)(F)F)ccc1Cl`, the inhibition is -0.485%.

Consider `O=C(CCn1nnc2ccccc21)N1CCC(O)(c2cccc(F)c2)CC1`, for which the inhibition was 2.4%.

Consider `COCCNC(=O)NC1(C(F)(F)F)Oc2ccc(Cl)cc2O1` (stereo not given), for which the inhibition is 0.43%.

In the case of `CCOC(=O)C1CCN(S(=O)(=O)c2cc(Br)cc3c2N(C(=O)C2CC2)CC3)CC1`, the inhibition is 1.68%.

Regarding `CCC(C)C1C(C#N)=C(N)Oc2n[nH]c(C)c21` (stereo not given), the inhibition is 0.79%.

For `COC(=O)c1ccc2[nH]c(C)c(CN3CCCC3)c(=O)c2c1`, the inhibition is 0.415%.

For `CCn1cc(S(=O)(=O)CC(=O)NC2CCCCC2)c2ccccc21`, the inhibition is 1.71%.

With `COc1ccccc1CNC(=O)CCS(=O)(=O)c1cccs1`, the inhibition is 1.43%.

With `Cc1ccsc1C(=O)OCC(=O)c1cc2ccccc2o1`, the inhibition was 1.28%.

As for `CCn1c(C)c2c(C)nnc(C)c2c1C`, the inhibition was 1.05%.

As to `CCOC(=O)c1ccc(NC(=O)c2cccc(S(=O)(=O)N3CCOCC3)c2)cc1`, the inhibition is 2.96%.

`CCS(=O)(=O)C(=C(Nc1ccc(OC)cc1)Nc1ccc(OC)cc1)S(=O)(=O)CC`: the inhibition was 0.04%.

Regarding `c1ccc(CSc2nnc3c(n2)OC(c2ccco2)Nc2ccccc2-3)cc1` (stereo not given), the inhibition was 0.38%.

Take `CC(Sc1nc2c(c(=O)n(C)c(=O)n2C)n1Cc1cc2c(cc1Cl)OCO2)C(=O)O` (stereo not given): the inhibition is 1.83%.

As for `CCN(CC)C(=O)c1cn(C)c(=O)c2cc(OC)c(OC)cc12`, the inhibition was 0.515%.

Turning to `CCc1cc(=O)oc2cc(OCC(=O)OC)c(Cl)cc12`, the inhibition is 0.695%.

Regarding `CCOC(=O)N1CCN(C(=O)CN(c2cccc(C(F)(F)F)c2)S(C)(=O)=O)CC1`, the inhibition is 0.905%.

As to `CCN(CC)C(=O)C(C)N(C#N)c1nc(NC(C)C)nc(NC(C)C)n1` (stereo not given), the inhibition was 0.715%.

In the case of `CCN1CCN(c2cc(C)c3cc(NC(=O)c4ccc5c(c4)OCO5)ccc3n2)CC1`, the inhibition is -0.365%.

`CC(c1ccccc1F)n1cc(C(=O)NCCc2ccco2)nn1` (stereo not given): the inhibition was 0.72%.
